Reference: the supplement of paper PMC8728848
Shown is part of a subset that was picked to be rich in the strongest signals.

Key:
Assay in all cases: glycan array binding signal (z-score within array); higher = stronger binding
Settings in all cases: glycan notation: IUPAC condensed, linker removed
[1] = target: Fuc(a1-2)Gal(b1-3)GalNAc(b1-4)[Neu5Ac(a2-3)]Gal(b1-4)Glc
In short: (§1)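 From the Consortium for Functional Glycomics database, 3228 arrays were curated, keeping only those whose protein sequence was available. Binding is given as a within-array Z-score averaged across arrays sharing a protein sequence and across linkers. Negative Z-scores can be read as non-binding.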

[2] = target: Fuc(a1-2)[Gal(a1-3)]Gal(b1-4)GlcNAc(b1-2)Man
In short: as §1

[3] = target: Fuc(a1-2)[Gal(a1-3)]Gal(b1-4)GlcNAc(b1-2)Man(a1-3)[Fuc(a1-2)[Gal(a1-3)]Gal(b1-4)GlcNAc(b1-2)Man(a1-6)]Man(b1-4)GlcNAc(b1-4)GlcNAc
In short: as §1

[4] = target: Fuc(a1-2)[Gal(a1-3)]Gal(b1-4)GlcNAc(b1-3)GalNAc
In short: as §1

[5] = target: Fuc(a1-2)[Gal(a1-3)]Gal(b1-4)[Fuc(a1-3)]GlcNAc
In short: as §1

Fuc(a1-4)GlcNAc = target: Fuc(a1-4)GlcNAc
In short: as §1

[6] = target: Gal(a1-3)Gal(b1-3)GlcNAc(b1-2)Man(a1-3)[Gal(a1-3)Gal(b1-3)GlcNAc(b1-2)Man(a1-6)]Man(b1-4)GlcNAc(b1-4)GlcNAc
In short: as §1

[7] = target: Gal(a1-3)Gal(b1-3)GlcNAc(b1-3)GalNAc
In short: as §1

[8] = target: Gal(a1-3)Gal(b1-3)[Fuc(a1-4)]GlcNAc(b1-2)Man(a1-3)[Gal(a1-3)Gal(b1-3)[Fuc(a1-4)]GlcNAc(b1-2)Man(a1-6)]Man(b1-4)GlcNAc(b1-4)GlcNAc
In short: as §1

[9] = target: Gal(a1-3)Gal(b1-4)GlcNAc(b1-2)Man
In short: as §1

[10] = target: Gal(a1-3)Gal(b1-4)GlcNAc(b1-2)Man(a1-3)[Gal(a1-3)Gal(b1-4)GlcNAc(b1-2)Man(a1-6)]Man(b1-4)GlcNAc(b1-4)GlcNAc
In short: as §1

[11] = target: Gal(a1-3)Gal(b1-4)GlcNAc(b1-6)GalNAc
In short: as §1

[12] = target: Gal(a1-3)Gal(b1-4)[Fuc(a1-3)]GlcNAc
In short: as §1

Gal(a1-4)Gal(b1-4)Glc = target: Gal(a1-4)Gal(b1-4)Glc
In short: as §1

[13] = target: Gal(a1-4)Gal(b1-4)GlcNAc(b1-2)Man(a1-3)[Gal(a1-4)Gal(b1-4)GlcNAc(b1-2)Man(a1-6)]Man(b1-4)GlcNAc(b1-4)GlcNAc
In short: as §1

Gal(a1-6)Glc = target: Gal(a1-6)Glc
In short: as §1

[14] = target: Gal(b1-3)GlcNAc(b1-3)Gal(b1-4)GlcNAc(b1-2)[Gal(b1-3)GlcNAc(b1-3)Gal(b1-4)GlcNAc(b1-6)]Man(a1-6)[Gal(b1-3)GlcNAc(b1-3)Gal(b1-4)GlcNAc(b1-2)Man(a1-3)]Man(b1-4)GlcNAc(b1-4)[Fuc(a1-6)]GlcNAc
In short: as §1

[15] = target: Gal(b1-3)GlcNAc(b1-3)Gal(b1-4)GlcNAc(b1-3)Gal(b1-4)GlcNAc(b1-2)[Gal(b1-3)GlcNAc(b1-3)Gal(b1-4)GlcNAc(b1-3)Gal(b1-4)GlcNAc(b1-6)]Man(a1-6)[Gal(b1-3)GlcNAc(b1-3)Gal(b1-4)GlcNAc(b1-3)Gal(b1-4)GlcNAc(b1-2)Man(a1-3)]Man(b1-4)GlcNAc(b1-4)[Fuc(a1-6)]GlcNAc
In short: as §1

Gal(b1-4)Gal = target: Gal(b1-4)Gal
In short: as §1

Gal(b1-4)Glc = target: Gal(b1-4)Glc
In short: as §1

[16] = target: Gal(b1-4)GlcNAc(b1-2)Man(a1-3)Man(b1-4)GlcNAc(b1-4)GlcNAc
In short: as §1

[17] = target: Gal(b1-4)GlcNAc(b1-3)Gal(b1-4)GlcNAc
In short: as §1

[18] = target: Gal3S(b1-4)[Fuc(a1-3)]Glc6S
In short: as §1

Gal3S4S(b1-4)GlcNAc = target: Gal3S4S(b1-4)GlcNAc
In short: as §1

Gal3S6S(b1-4)GlcNAc = target: Gal3S6S(b1-4)GlcNAc
In short: as §1

Gal6S(b1-3)GlcNAc = target: Gal6S(b1-3)GlcNAc
In short: as §1

[19] = target: GalNAc(b1-4)GlcNAc(b1-2)Man(a1-3)[GalNAc(b1-4)GlcNAc(b1-2)Man(a1-6)]Man(b1-4)GlcNAc(b1-4)GlcNAc
In short: as §1

GalNAc3S(b1-4)GlcNAc = target: GalNAc3S(b1-4)GlcNAc
In short: as §1

Glc(b1-4)Glc = target: Glc(b1-4)Glc
In short: as §1

[20] = target: GlcNAc(a1-4)Gal(b1-4)GlcNAc(b1-3)Gal(b1-4)GlcNAc
In short: as §1

[21] = target: GlcNAc(a1-4)Gal(b1-4)GlcNAc(b1-3)Gal(b1-4)GlcNAc(b1-3)Gal(b1-4)GlcNAc
In short: as §1

[22] = target: GlcNAc(b1-2)[GlcNAc(b1-4)]Man(a1-3)[GlcNAc(b1-4)][GlcNAc(b1-2)[GlcNAc(b1-6)]Man(a1-6)]Man(b1-4)GlcNAc(b1-4)[Fuc(a1-6)]GlcNAc
In short: as §1

[23] = target: GlcNAc(b1-2)[GlcNAc(b1-6)]Man(a1-6)[GlcNAc(b1-2)Man(a1-3)]Man(b1-4)GlcNAc(b1-4)GlcNAc
In short: as §1

GlcNAc(b1-3)Gal = target: GlcNAc(b1-3)Gal
In short: as §1

[24] = target: GlcNAc(b1-3)Gal(b1-3)GalNAc
In short: as §1

[25] = target: GlcNAc(b1-3)Gal(b1-4)GlcNAc(b1-3)Gal(b1-4)GlcNAc(b1-2)[GlcNAc(b1-3)Gal(b1-4)GlcNAc(b1-3)Gal(b1-4)GlcNAc(b1-6)]Man(a1-6)[GlcNAc(b1-3)Gal(b1-4)GlcNAc(b1-3)Gal(b1-4)GlcNAc(b1-2)Man(a1-3)]Man(b1-4)GlcNAc(b1-4)[Fuc(a1-6)]GlcNAc
In short: as §1

[26] = target: GlcNAc(b1-3)Gal(b1-4)GlcNAc(b1-3)Gal(b1-4)GlcNAc(b1-3)Gal(b1-4)GlcNAc(b1-3)Gal(b1-4)GlcNAc(b1-2)Man(a1-3)[GlcNAc(b1-3)Gal(b1-4)GlcNAc(b1-3)Gal(b1-4)GlcNAc(b1-3)Gal(b1-4)GlcNAc(b1-3)Gal(b1-4)GlcNAc(b1-2)Man(a1-6)]Man(b1-4)GlcNAc(b1-4)GlcNAc
In short: as §1

[27] = target: GlcNAc(b1-3)[GlcNAc(b1-6)]GalNAc
In short: as §1

[28] = target: GlcNAc(b1-4)GlcNAc(b1-4)GlcNAc(b1-4)GlcNAc(b1-4)GlcNAc
In short: as §1

[29] = target: Man(a1-2)Man(a1-2)Man(a1-6)[Man(a1-3)]Man
In short: as §1

Man(a1-2)Man(a1-3)Man = target: Man(a1-2)Man(a1-3)Man
In short: as §1

[30] = target: Man(a1-2)Man(a1-6)[Man(a1-3)]Man(a1-6)[Man(a1-2)Man(a1-2)Man(a1-3)]Man(b1-4)GlcNAc(b1-4)GlcNAc
In short: as §1

[31] = target: Neu5Ac(a2-3)Gal(b1-3)GalNAc(b1-3)Gal(a1-4)Gal(b1-4)Glc
In short: as §1

[32] = target: Neu5Ac(a2-3)Gal(b1-3)GlcNAc(b1-6)GalNAc
In short: as §1

[33] = target: Neu5Ac(a2-3)Gal(b1-4)GlcNAc(b1-3)Gal(b1-4)GlcNAc
In short: as §1

[34] = target: Neu5Ac(a2-3)Gal(b1-4)[Fuc(a1-3)]GlcNAc(b1-3)GalNAc
In short: as §1

[35] = target: Neu5Ac(a2-6)Gal(b1-4)GlcNAc(b1-2)Man(a1-3)[GlcNAc(b1-4)][Neu5Ac(a2-6)Gal(b1-4)GlcNAc(b1-2)Man(a1-6)]Man(b1-4)GlcNAc(b1-4)GlcNAc
In short: as §1

[36] = target: Neu5Ac(a2-6)Gal(b1-4)GlcNAc(b1-2)Man(a1-6)Man(b1-4)GlcNAc(b1-4)GlcNAc
In short: as §1

[37] = target: Neu5Ac(a2-6)Gal(b1-4)GlcNAc(b1-3)Gal(b1-4)GlcNAc(b1-3)Gal(b1-4)GlcNAc(b1-2)Man(a1-3)[Neu5Ac(a2-6)Gal(b1-4)GlcNAc(b1-3)Gal(b1-4)GlcNAc(b1-3)Gal(b1-4)GlcNAc(b1-2)Man(a1-6)]GalNAc
In short: as §1

[38] = target: Neu5Ac(a2-8)Neu5Ac(a2-3)Gal(b1-3)GalNAc(b1-4)[Neu5Ac(a2-8)Neu5Ac(a2-3)]Gal(b1-4)Glc
In short: as §1

[39] = target: Neu5Ac(a2-8)Neu5Ac(a2-3)Gal(b1-4)Glc
In short: as §1

[40] = target: Neu5Ac(a2-8)Neu5Ac(a2-8)Neu5Ac(a2-3)[GalNAc(b1-4)]Gal(b1-4)Glc
In short: as §1

[41] = target: Neu5Gc(a2-3)Gal(b1-3)[Fuc(a1-4)]GlcNAc
In short: as §1

[42] = target: Neu5Gc(a2-3)Gal(b1-4)[Fuc(a1-3)]GlcNAc
In short: as §1

B1: SJCP3842 (Schistosoma japonicum) (protein)
chain: MFKMRIINLVNISTVLLLINLLQTKSRLVGKENGFMLTVSIYGAQLSDKMTSVPVSWTIDYEDPEKSAFKKLVTDSCDTFSEYVKSQIPKGSVDGQCTSHIFQRPGSGSGVSISLTLSFIYVDVTQPDTVALKTELEKHFANFVTIHSHKITQAQFRINQKAIVIPTGDKDAIDGSKWKIIAIIALVALAIVVIGGFIYICVK
glycan array binding signal (z-score) [1]: 0.207 | glycan array binding signal (z-score) [2]: -1.05 | glycan array binding signal (z-score) [3]: 0.46 | glycan array binding signal (z-score) [4]: 0.343 | glycan array binding signal (z-score) [5]: 0.536 | glycan array binding signal (z-score) (Fuc(a1-4)GlcNAc): 4.44 | glycan array binding signal (z-score) [6]: 3.31 | glycan array binding signal (z-score) [7]: 0.153 | glycan array binding signal (z-score) [8]: 2.45 | glycan array binding signal (z-score) [9]: -1.09 | glycan array binding signal (z-score) [10]: -0.76 | glycan array binding signal (z-score) [11]: -0.327 | glycan array binding signal (z-score) [12]: 0.63 | glycan array binding signal (z-score) (Gal(a1-4)Gal(b1-4)Glc): -1.04 | glycan array binding signal (z-score) [13]: 2.55 | glycan array binding signal (z-score) (Gal(a1-6)Glc): -1.59 | glycan array binding signal (z-score) [14]: 1.25 | glycan array binding signal (z-score) [15]: 1.37 | glycan array binding signal (z-score) (Gal(b1-4)Gal): -0.475 | glycan array binding signal (z-score) (Gal(b1-4)Glc): -1.59 | glycan array binding signal (z-score) [16]: -0.919 | glycan array binding signal (z-score) [17]: -0.05 | glycan array binding signal (z-score) [18]: 2.61 | glycan array binding signal (z-score) (Gal3S4S(b1-4)GlcNAc): -0.987 | glycan array binding signal (z-score) (Gal3S6S(b1-4)GlcNAc): 2.36 | glycan array binding signal (z-score) (Gal6S(b1-3)GlcNAc): -0.626 | glycan array binding signal (z-score) [19]: 0.2 | glycan array binding signal (z-score) (GalNAc3S(b1-4)GlcNAc): 0.48 | glycan array binding signal (z-score) (Glc(b1-4)Glc): -0.571 | glycan array binding signal (z-score) [20]: -0.28 | glycan array binding signal (z-score) [21]: 2.47 | glycan array binding signal (z-score) [22]: 0.364 | glycan array binding signal (z-score) [23]: -0.597 | glycan array binding signal (z-score) (GlcNAc(b1-3)Gal): -1.01 | glycan array binding signal (z-score) [24]: -0.211 | glycan array binding signal (z-score) [25]: 1.43 | glycan array binding signal (z-score) [26]: -0.488 | glycan array binding signal (z-score) [27]: -0.578 | glycan array binding signal (z-score) [28]: 0.984 | glycan array binding signal (z-score) [29]: -0.903 | glycan array binding signal (z-score) (Man(a1-2)Man(a1-3)Man): -1.03 | glycan array binding signal (z-score) [30]: -0.995 | glycan array binding signal (z-score) [31]: 0.587 | glycan array binding signal (z-score) [32]: 1.36 | glycan array binding signal (z-score) [33]: 1.89 | glycan array binding signal (z-score) [34]: 2.37 | glycan array binding signal (z-score) [35]: -0.194 | glycan array binding signal (z-score) [36]: 2.88 | glycan array binding signal (z-score) [37]: 4.64 | glycan array binding signal (z-score) [38]: 3.14 | glycan array binding signal (z-score) [39]: -1.34 | glycan array binding signal (z-score) [40]: 0.881 | glycan array binding signal (z-score) [41]: -0.715 | glycan array binding signal (z-score) [42]: 0.854
